Mdm2 MdmX PPI – human Mdm2/MdmX binding inhibition; SaOS-2 split-luciferase Mdm2/MdmX complementation, luminescence; inhibition, % at 8 µM; actives 3% (n = 330,000); AID 485346;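 active = inhibition of at least 50% at 8 µM in the primary screen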
MPTP block – inhibitors of mitochondrial permeability transition pore; isolated mouse mitochondria, Ca2+ swelling absorbance, 30 min; inhibition, % at 10 µM; actives 1.4% (n = 360,000);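 active = inhibition of 50% or more, scaled per plate between neutral and stimulator controls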;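 note: 0% = DMSO wells given calcium and 100% = 1 mM EGTA wells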
TIM10 inh – growth inhibitors of TIM10 yeast strain | S. cerevisiae TIM10 strain growth, BacTiter-Glo luminescence, 24 h | inhibition, % at 10 µM | actives 1.4% (n = 330,000);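 active = inhibition of 40% or more at the single tested concentration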;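 note: wild-type TIM10 isogenic control strain grown at permissive 25 °C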
tim10-1 inh – tim10-1 yeast growth inhibition. actives 2.2% (n = 330,000). AID 463190. S. cerevisiae tim10-1 ts strain growth, BacTiter-Glo, 24 h. inhibition, % at 20 µM;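 active = inhibition of at least 40%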;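 note: mutant grown at 25 °C; 0% = DMSO wells with yeast and 100% = wells holding no yeast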
tim23-1 inh – inhibits growth of tim23-1 mutant yeast; actives 1.3% (n = 330,000); S. cerevisiae tim23-1 growth, BacTiter-Glo luminescence, 24 h; inhibition, % at 20 µM; AID 463212;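 active = growth inhibition of the mutant yeast at or above 50%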;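 note: temperature-sensitive mutant grown at 25 °C; plate controls were DMSO-treated mutant yeast for no effect and medium wells lacking yeast for full effect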
Mdm2 MdmX conf – confirmation of human Mdm2/MdmX interaction inhibitors; shares compounds with Mdm2 MdmX PPI; Mdm2-MdmX binding, luminescent assay; inhibition, % at 8 µM; actives 55% (n = 10,000); AID 489028; in the data active = inhibition above about 40%
FLuc counter – full-length luciferase inhibition in Mdm2/MdmX counter-screen; shares compounds with Mdm2 MdmX PPI; inhibition, % at 8 µM; SaOS-2 full-length luciferase counterscreen, luminescence; actives 77% (n = 6,200);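 active = mean inhibition at 8 µM reaching about 37%, which flags the compound as non-specific, limit read from the data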;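 note: p53-null SaOS-2 cells with luciferase driven by a doxycycline-inducible promoter; compound on cells about two nights before reading with doxycycline added after day one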
* marks the source's active call; other numbers are inactive results; nt = no result given; ! = not confirmed by another sample. Rows were chosen to be rich in hits. Some 6.3% of all compounds tested hit in one or more screens of this group.

SMILES | Mdm2 MdmX PPI | MPTP block | TIM10 inh | tim10-1 inh | tim23-1 inh | Mdm2 MdmX conf | others
COC(=O)[C@]12CCCCC=C1N(Cc1ccc3c(c1)OCO3)C(=O)[C@H](CC(=O)N1CCCCC1)C2 | nt | -1.0 | nt | nt | nt | nt
CCOC(=O)CCCCCC(=O)Nc1ccc2c(c1)CC(=O)N([C@H](C)CO)C[C@@H](C)[C@H](CN(C)Cc1ccc3c(c1)OCO3)O2 | 19.8 | -0.4 | 2.6 | -7.7 | -6.3 | nt
N/C(=N\OC(=O)CCC1CCCC1)c1cccnc1 | -8.9 | -1.6 | 8.9 | 38.4 | 23.5 | nt
O=C(CNC(=O)c1ccccc1O)N/N=C/c1cc(Br)ccc1OC(=O)/C=C/c1ccco1 | 51.5* | nt | -19.5 | -7.8 | -18.0 | 70.2* | FLuc counter=41.1*
N=c1c(C(=O)NCc2ccccc2)cc2c(=O)n3ccccc3nc2n1Cc1ccco1 | 36.8 | -0.2 | 27.5 | 30.1 | 4.8 | nt
C=CCc1cccc(CNc2ccc(S(=O)(=O)Nc3nccnc3OC)cc2)c1O | 3.2 | 0.4 | -13.6 | 19.5 | 15.0 | nt
Cc1cc(C)n2c(Nc3ccc4c(c3)OCCO4)c(CCc3ccccc3)nc2n1 | nt | 0.5 | nt | nt | nt | nt
CCN1CCN(c2ccc(S(=O)(=O)N3CCCCC3)cc2NC(=O)Cc2ccc(Cl)c(Cl)c2)CC1 | 63.9* | 14.3 | 2.3 | 7.6 | 8.7 | 38.0 | FLuc counter=79.6*
Cc1nc(Nc2cccc(Cl)c2)c2oc3ccccc3c2n1 | 34.2 | -0.5 | 32.7 | 32.4 | 43.5 | nt
COC(=O)c1c(C)oc2ccc(N(C(=O)Oc3ccccc3)S(=O)(=O)c3ccc(Cl)c([N+](=O)[O-])c3)cc12 | 96.3* | 5.3 | 9.2 | 16.2 | 9.1 | -12.1
Clc1cccc(-c2cccc3nccn23)c1Cl | nt | 1.3 | nt | nt | nt | nt
Cc1ccc(-c2nnc(Oc3cccc(C)c3)c3ccccc23)cc1 | 10.6 | 45.1 | 18.7 | 33.9 | 23.0 | nt
CCN1CCN(Cc2ccc(NC(=O)c3ccc(C)c(NC(=O)c4cc(-c5ccc(Br)cc5)n[nH]4)c3)cc2C(F)(F)F)CC1 | 98.6* | 1.8 | 1.8 | -9.4 | -11.5 | 34.9 | FLuc counter=41.0*
COc1ccc2c(-c3ccc(OCCN4CCCCC4)cc3)c(-c3ccccc3OC)sc2c1 | 62.7* | 0.8 | 10.1 | -41.9 | 1.1 | 16.4
COCCNC(=S)NCc1ccc2[nH]c3c(c2c1)CCCC3 | -11.8 | -0.7 | 20.5 | 30.7 | 16.5 | nt
CC1(C)CC(Cc2ccc(Cl)nc2)N(C(=O)OC(C)(C)C)C1 (centres undefined) | nt | -2.6 | nt | nt | nt | nt
COc1ccc(C(NC(=O)c2c(F)c(F)c(F)c(F)c2F)c2ccccc2)cc1 (centres undefined) | 77.4* | 17.2 | 2.9 | 9.7 | 8.7 | -0.9
COc1cccc(C(C)(O)c2nc(-c3ccccc3)cs2)c1 (centres undefined) | nt | 3.1 | nt | nt | nt | nt
CCOC(=O)c1c(NC(C)=O)sc2c(OCC(O)CN(CC)CC)c(Br)ccc12 (centres undefined) | 85.2* | -0.1 | 3.3 | 15.2 | -20.4 | 27.6
CC1=CC(C)(C)Nc2ccc(OC(=O)CN3C(=O)CCC3=O)cc21 | 55.4* | -0.2 | 2.7 | 1.7 | 15.8 | 11.4
Cc1noc(C)c1-c1ccc2ncnc(NCC3CCCCN3C)c2c1 (centres undefined) | 72.3* | -0.4 | -4.3 | -17.2 | -9.4 | 46.5* | FLuc counter=73.0*
CCN1CCN(Cc2ccc(NC(=O)c3ccc(C)c(NC(=O)N4CCNC4=O)c3)cc2C(F)(F)F)CC1 | 58.7* | -1.8 | 13.4 | 8.7 | 2.2 | 40.4*! | FLuc counter=82.6*
COc1cc(OC)c(C(=O)OCC(=O)c2ccc3c(c2)NC(=O)CO3)cc1OC | 4.1 | -2.3 | 5.1 | 14.1 | 5.4 | nt
CNC[C@H](CC1CCCCC1)NC[C@H](Cc1ccccc1)NCCC12CC3CC(CC(C3)C1)C2 | 100.3* | 6.5 | -75.0 | 35.1 | -96.9 | 99.7* | FLuc counter=52.0*
CC(C)N(C(=O)[C@H]1C[C@H](CC(=O)NCc2cccc(C(F)(F)F)c2)C(=O)N2CCc3c([nH]c4ccc(Cl)cc34)[C@]12C)C(C)C | 94.8* | -1.8 | 3.1 | 23.7 | 42.3 | 40.5* | FLuc counter=81.3*
SMILES | Mdm2 MdmX PPI | MPTP block | TIM10 inh | tim10-1 inh | tim23-1 inh | Mdm2 MdmX conf | others
N/C(CC(=O)Nc1cccc(C(F)(F)F)c1)=N/O | 9.8 | -0.4 | 4.6 | 14.2 | 24.4 | nt
C[C@]12c3[nH]c4cc(-c5ccco5)ccc4c3CCN1C(=O)[C@@H](CC(=O)NCCN1CCOCC1)C[C@@H]2C(=O)N1CCCCC1 | 15.3 | -1.2 | -3.5 | -5.3 | 24.0 | nt
CCOC(=O)c1ccc(N=C2S/C(=C\c3cc(C)n(-c4cccnc4)c3C)C(=O)N2C)cc1 | 66.3* | -1.0 | -18.2 | -5.4 | 9.5 | 3.8
CCc1cc(C(=O)N2CCc3c([nH]c4ccccc34)C2c2ccc(OC)cc2F)no1 (centres undefined) | 83.3* | 0.5 | 25.2 | 15.7 | 24.2 | 85.0* | FLuc counter=34.5
COc1ccccc1Nc1nc(NCC(C)C)nc(N)c1[N+](=O)[O-] | 62.0* | 12.3 | 29.4 | 39.8 | 49.8 | 46.7* | FLuc counter=59.1*
CCCNC(=O)C1(C)CCN(Cc2noc(-c3ccccc3OC)n2)C1 (centres undefined) | nt | -0.7 | nt | nt | nt | nt
O=C(COc1ccc(Br)cc1Br)NC(=O)NC1CCCC1 | -98.1 | 2.8 | 21.0 | 9.6 | 44.8 | nt
COc1cc(OC)c2cc(C(=O)N/N=C/c3ccccc3O)[nH]c2c1 | 73.3* | 2.9 | 21.5 | 0.7 | 25.7 | 68.5* | FLuc counter=38.4*
C/C(=N\NC(=O)CNC(=O)C(c1ccccc1)c1ccccc1)c1ccc(C(C)(C)C)cc1 | 55.1* | 1.2 | -6.4 | -3.2 | -30.1 | 13.8
Cc1ccc2nc(NC(=O)c3ccc(-c4nc5ccccc5s4)s3)sc2c1 | 98.3* | -0.5 | 5.7 | 6.6 | 8.1 | 46.2* | FLuc counter=83.9*
O=c1[nH]c(Nc2nc3ccccc3o2)nc2c1CCCC2 | 100.3* | 0.3 | 2.4 | 38.4 | 34.8 | 75.5* | FLuc counter=78.7*
COc1ccc(OC)c(C2C(C(=O)c3ccccc3)=C(C)Nc3nc4ccccc4n32)c1 (centres undefined) | 98.3* | 0.6 | -6.2 | -2.5 | 16.4 | 76.4* | FLuc counter=80.3*
Cc1ccc(C)c(N2CCN(c3ncccc3[N+](=O)[O-])CC2)c1 | 72.7* | -0.4 | -0.7 | -12.1 | 15.3 | 23.2
CC(C)N(C(=O)[C@H]1C[C@H](CC(=O)NCc2ccco2)C(=O)N2CCc3c([nH]c4ccc(Cl)cc34)[C@]12C)C(C)C | 52.1* | 0.3 | 9.1 | 23.8 | 49.0 | 19.5
COc1ccccc1-c1csc(C(C)(O)c2ccccc2)n1 (centres undefined) | nt | -0.9 | nt | nt | nt | nt
CCC(C(=O)NC(C)(C)C)N(Cc1ccc(OC)cc1)C(=O)c1snc(C(N)=O)c1N (centres undefined) | nt | -0.1 | nt | nt | nt | nt

Screening results from PubChem BioAssay.
